From paper PMC3218832

Columns and labels:
Assay in all cases: protein binding microarray; high values mean tight binding
Conditions in all cases: dsDNA, one strand shown
[1] = target: RELARELA (p65 homodimer) (Homo sapiens, UniProt Q04206 1-307)
[2] = target: p50p50 homodimer (Homo sapiens, UniProt P19838 7-356)
[3] = target: T1, p52p52 homodimer (Homo sapiens, UniProt Q00653 4-332)
T1 sequence: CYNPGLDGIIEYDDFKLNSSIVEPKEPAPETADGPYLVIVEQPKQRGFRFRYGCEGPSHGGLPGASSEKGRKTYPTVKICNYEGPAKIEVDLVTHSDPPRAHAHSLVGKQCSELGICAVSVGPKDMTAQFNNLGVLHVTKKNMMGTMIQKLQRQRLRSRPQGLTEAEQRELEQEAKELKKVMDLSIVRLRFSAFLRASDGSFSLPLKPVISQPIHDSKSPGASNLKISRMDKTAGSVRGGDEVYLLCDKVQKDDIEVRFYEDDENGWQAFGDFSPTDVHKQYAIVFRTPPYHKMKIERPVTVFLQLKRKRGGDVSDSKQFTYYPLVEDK

[4] = target: RELA (p65) subunit of heterodimer;p50 subunit (Homo sapiens;Homo sapiens, UniProt Q04206;P19838 1-307;7-356)
[5] = target: RELA (p65) subunit of heterodimer;p52 subunit (Homo sapiens;Homo sapiens, UniProt Q04206;Q00653 1-307;4-332)
[6] = target: RELB subunit;p50 subunit (Homo sapiens;Homo sapiens, UniProt Q01201;P19838 120-401;7-356)
[7] = target: T2, RELB subunit;p52 subunit (Homo sapiens;Homo sapiens, UniProt Q01201;Q00653 120-401;4-332)
T2 sequence 1: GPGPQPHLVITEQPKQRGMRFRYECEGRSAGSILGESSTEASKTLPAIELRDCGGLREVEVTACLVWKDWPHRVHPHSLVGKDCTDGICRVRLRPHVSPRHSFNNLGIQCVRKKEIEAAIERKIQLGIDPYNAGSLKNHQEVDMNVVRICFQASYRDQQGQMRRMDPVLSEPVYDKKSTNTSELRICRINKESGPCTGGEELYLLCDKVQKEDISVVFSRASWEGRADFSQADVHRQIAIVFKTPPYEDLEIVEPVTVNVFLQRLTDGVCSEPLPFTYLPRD
T2 sequence 2: T1 sequence

[8] = target: C-Rel subunit;p50 subunit (Homo sapiens;Homo sapiens, UniProt Q04864;P19838 1-285;7-356)
[9] = target: T3, C-Rel subunit;p52 subunit (Homo sapiens;Homo sapiens, UniProt Q04864;Q00653 1-285;4-332)
T3 sequence 1: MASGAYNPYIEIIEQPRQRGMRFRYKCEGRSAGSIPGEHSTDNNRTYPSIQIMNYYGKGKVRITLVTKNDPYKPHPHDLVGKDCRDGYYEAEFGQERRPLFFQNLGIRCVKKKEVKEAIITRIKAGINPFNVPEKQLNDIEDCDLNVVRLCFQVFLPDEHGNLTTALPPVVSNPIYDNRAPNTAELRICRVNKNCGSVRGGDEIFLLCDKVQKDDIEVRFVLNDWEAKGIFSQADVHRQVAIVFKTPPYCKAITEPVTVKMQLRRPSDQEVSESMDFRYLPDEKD
T3 sequence 2: T1 sequence

Sequence of p50p50 homodimer (P19838 7-356): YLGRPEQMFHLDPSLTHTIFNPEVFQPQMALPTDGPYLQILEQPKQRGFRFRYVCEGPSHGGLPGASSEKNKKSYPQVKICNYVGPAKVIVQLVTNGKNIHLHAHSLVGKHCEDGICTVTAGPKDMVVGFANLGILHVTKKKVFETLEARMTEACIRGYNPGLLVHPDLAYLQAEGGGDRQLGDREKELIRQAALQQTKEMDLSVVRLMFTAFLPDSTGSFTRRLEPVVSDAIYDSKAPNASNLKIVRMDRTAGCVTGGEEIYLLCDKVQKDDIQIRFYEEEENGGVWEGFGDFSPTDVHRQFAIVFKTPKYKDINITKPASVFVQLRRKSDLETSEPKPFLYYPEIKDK
Sequence of RELA (p65) subunit of heterodimer;p50 subunit (Q04206 1-307, chain 1 of 2): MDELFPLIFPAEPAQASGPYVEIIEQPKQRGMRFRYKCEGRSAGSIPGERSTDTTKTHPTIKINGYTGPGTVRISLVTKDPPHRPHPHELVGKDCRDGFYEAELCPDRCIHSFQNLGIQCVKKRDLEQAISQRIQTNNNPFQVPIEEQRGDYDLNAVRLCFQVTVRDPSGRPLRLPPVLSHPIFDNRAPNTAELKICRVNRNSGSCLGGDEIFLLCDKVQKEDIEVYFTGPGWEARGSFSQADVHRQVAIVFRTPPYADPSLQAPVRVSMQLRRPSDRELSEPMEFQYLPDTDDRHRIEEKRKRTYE
Sequence of RELA (p65) subunit of heterodimer;p50 subunit (P19838 7-356, chain 2 of 2): as the sequence (P19838 7-356) above
Sequence of RELARELA (p65 homodimer) (Q04206 1-307): as the sequence (Q04206 1-307, chain 1 of 2) above

| Sequence | binding signal [1] [z-score] | binding signal [2] [z-score] | binding signal [3] [z-score] | binding signal [4] [z-score] | binding signal [5] [z-score] | binding signal [6] [z-score] | binding signal [7] [z-score] | binding signal [8] [z-score] | binding signal [9] [z-score] |
| --- | --- | --- | --- | --- | --- | --- | --- | --- | --- |
| GAGTATTTCCC | 2.24 | 0.925 | 1.05 | 1.27 | 1.1 | 0.527 | 0.505 | 1.24 | 1.14 |
| CAAAAATCCCC | 2.62 | 1.37 | 2.67 | 2.11 | 2.3 | 2.84 | 2.28 | 1.91 | 2.55 |
| CAGATCGTCCT | -0.0967 | -1.22 | -0.471 | -1 | -0.796 | -0.842 | -0.777 | -1.17 | -0.663 |
| AAAGAGACCCT | -1.1 | -0.515 | -0.457 | -0.679 | -0.542 | -0.626 | -0.766 | -1.12 | -0.688 |
| AAAGGAGTCCC | 0.141 | 0.939 | 0.569 | 0.732 | 0.431 | 0.907 | 0.607 | 0.81 | 0.405 |
| CAGTACCCCCC | -0.045 | 1.15 | 0.733 | 0.954 | 0.96 | 0.927 | 1.16 | 0.886 | 0.823 |
| CGGGGGTCCCT | 0.00646 | 1.14 | 0.985 | 0.963 | 1.07 | 1.06 | 1.23 | 0.761 | 0.926 |
| CGGGGGGTCCC | 0.448 | 0.975 | 2.05 | 1.38 | 1.59 | 1.28 | 1.67 | 1.04 | 1.59 |
| AGGTAAACCCC | 1.17 | 0.722 | 2.16 | 1.25 | 1.68 | 0.79 | 1.51 | 0.88 | 2.02 |
| AGGAGAACCCT | -0.567 | -0.719 | -0.426 | -0.838 | -0.729 | -0.652 | -0.634 | -0.871 | -0.624 |
| AAAGTGGTCCC | -0.237 | 0.456 | 0.16 | -0.319 | -0.267 | 0.24 | -0.0596 | -0.25 | -0.422 |
| GGATTGTTCCC | 0.75 | -0.265 | -0.233 | -0.0316 | -0.0574 | -0.257 | -0.307 | 0.0336 | 0.152 |
| CGAAGACTCCC | -0.527 | -0.307 | -0.407 | -0.172 | -0.618 | -0.262 | -0.747 | -0.657 | -0.571 |
| CAGAGTGCCCT | -0.65 | -1.13 | -0.629 | -0.784 | -0.964 | -0.897 | -0.973 | -0.975 | -0.713 |
| GGATACTTCCT | 0.213 | -1.36 | -0.625 | -0.647 | -0.831 | -1.14 | -0.942 | -1.04 | -0.591 |
| CAAGATTCCCT | 0.527 | 1.13 | 0.975 | 0.96 | 0.948 | 1.02 | 1.01 | 1.06 | 0.715 |
| AGGGTTGCCCT | -0.236 | -1.22 | -0.523 | -0.681 | -0.727 | -0.807 | -0.774 | -0.341 | -0.29 |
| AAAGGTCCCCT | -0.0302 | 1.09 | 0.848 | 0.65 | 0.742 | 1.05 | 0.989 | 0.669 | 0.512 |
| GGATTCCCCCT | 2.01 | 1.46 | 2.93 | 2.64 | 2.73 | 2.83 | 2.57 | 2.03 | 2.78 |
| AGGAAGCCCCC | 0.317 | 1.14 | 1.3 | 1.61 | 1.31 | 1.03 | 1.07 | 1.09 | 1.7 |
| GGAGTGACCCC | -0.389 | -0.505 | -0.461 | -0.353 | -0.178 | -0.399 | -0.304 | -0.367 | -0.254 |
